# FBW7 activator: human FBW7 E3 ligase activation, primary screen; normalized activity (activation), % at 26.1 µM; Q969H0; AlphaScreen FBW7–phospho-cyclin E peptide binding, activator screen; 650,000 compounds, 0.13% hits; in the data active means normalized activity above about 1.9%;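 further: purified mutant Fbw7 with reduced substrate affinity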
# TEAD-YAP inh: TEAD-YAP interaction inhibition | HEK-TIYL cells, TEAD-Gal4/YAP UAS-luciferase luminescence | 640,000 compounds, 1.4% hits | inhibition, % at 9.12 µM; in the data active means inhibition above about 32%;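 further: 0% = median of test compound wells and 100% = reference inhibitor wells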
# MITF inh: inhibitors of human MITF; AlphaScreen MITF homodimerization, bead proximity signal; inhibition, % at 2.6 µM; 650,000 compounds, 0.91% hits; O75030; in the data active means inhibition above about 50%;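 further: 0% = vehicle wells with protein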
# GPR151 ag: human GPR151 activation | Q8TDV0 | PathHunter beta-arrestin GPR151 cells, luminescence | activation, % at 11.2 µM | 650,000 compounds, 1% hits | AID 1508602; in the data active means activation above about 4.9%;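 further: 0% = median of compound wells and 100% = cells with positive control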
# Target sequence (Q8TDV0 whole entry, looked up): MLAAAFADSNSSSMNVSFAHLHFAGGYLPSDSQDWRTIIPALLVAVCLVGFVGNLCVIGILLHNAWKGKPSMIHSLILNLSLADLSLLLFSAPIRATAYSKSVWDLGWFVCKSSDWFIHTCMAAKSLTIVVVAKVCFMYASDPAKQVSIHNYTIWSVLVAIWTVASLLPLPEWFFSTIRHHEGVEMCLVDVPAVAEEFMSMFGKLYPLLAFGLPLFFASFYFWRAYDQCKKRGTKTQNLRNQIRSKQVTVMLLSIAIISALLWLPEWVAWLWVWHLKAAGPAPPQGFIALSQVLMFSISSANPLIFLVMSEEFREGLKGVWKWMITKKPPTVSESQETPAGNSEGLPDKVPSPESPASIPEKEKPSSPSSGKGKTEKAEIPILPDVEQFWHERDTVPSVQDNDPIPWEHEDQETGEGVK
# MITF confirm: confirmation of human MITF inhibitors; shares compounds with MITF inh; AlphaScreen MITF homodimerization, biotin/His-MITF beads; inhibition, % at 2.6 µM; 4,700 compounds, 16% hits; AID 1259372;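 active means inhibition above a cutoff derived from the DMSO control wells, cut at about 28% in these data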;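 further: 0% = MITF dimer wells with DMSO only; inhibitors lower the bead chemiluminescence by keeping MITF from dimerizing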
# AS interf ctr: optically interferes with AlphaScreen signal; LysRS AlphaScreen counterscreen, signal interference, triplicate; 4,700 compounds, 7.6% hits; AID 1259376; inhibition, % at 2.6 µM; shares compounds with MITF inh;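 active means inhibition above a cutoff derived from the DMSO control wells, cut at about 30% in these data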
# Numbers without * were called inactive; · = not tested or not shown. This is a sample that favours compounds with a hit; in the whole collection about 3.5% have one here.
SMILES,FBW7 activator,TEAD-YAP inh,MITF inh,GPR151 ag,MITF confirm,AS interf ctr
CN(C)CCCN(CCCN(C)C)Cc1ccc(Br)cc1,0,2,54*,0,-1,8
Brc1ccc(-n2cc(-c3ccccc3)c3c(N4CCN(c5ccccc5)CC4)ncnc32)cc1,0,3,7,0,·,·
CN(C)c1cccc(Nc2nc(C(=O)NC3CCN(Cc4ccccc4)CC3)cs2)c1,0,-11,58*,-1,25,16
O=C(Cn1nc2ccccc2n1)N/N=C/c1ccccc1Cl,0,-10,-2,1,·,·
Cc1ccccc1CN1CCN(C(=O)CCC2CCCC2)CC1,0,11,53*,0,-8,-1
COc1cccc(CN2CCN(Cc3cccnc3)CC2)c1,0,-4,79*,-1,-11,0
Fc1cccc(CN2CCN(C3CCCC3)CC2)c1,0,3,52*,0,-17,-8
CCN(C(=O)Cn1ncc2c1-c1cc(C)ccc1OC2)c1cc(OC)ccc1OC,0,10,70*,3,6,18
C=CCc1ccc(OCCOCCNC(C)CC)c(OC)c1 (stereo not drawn),0,5,77*,-1,8,7
CCOc1ccccc1NC(=O)C1=C(C)NC(=O)NC1c1ccc(OC)cc1 (stereo not drawn),0,5,1,1,·,·
Cc1cnc(Nc2ccccn2)nc1Nc1ccc(N2CCOCC2)cc1,-1,7,8,1,·,·
Cc1ccc(C(C)C)c(OCCNCc2ccco2)c1,0,-5,55*,-1,5,9
Cc1ccc(C(=O)Nc2ccc(F)cc2)cc1S(=O)(=O)N1CCCCCC1,0,-17,-1,0,·,·
CCOc1ccc(-c2nnc(SCC(N)=O)n2-c2ccccc2)cc1,1,-3,-11,0,·,·
CCN1CCN(C(c2ccc3ncccc3c2)c2nnnn2C(C)(C)C)CC1 (stereo not drawn),0,0,10,1,·,·
Clc1ccccc1CN1CCN(C2C3CC4CC(C3)CC2C4)CC1 (stereo not drawn),0,3,75*,1,12,15
CCOC(=O)C1=C(C)NC(=O)NC1c1cc(Br)c(OCc2ccccc2)c(OC)c1 (stereo not drawn),0,-4,22,1,·,·
COCCNc1ccc2ncc(-c3cccc(C(N)=O)c3)n2n1,0,-3,-4,-1,·,·
Cc1ccc(S(=O)(=O)N2CCN(CCC#N)CC2)cc1,0,5,62*,3,-5,2
Cc1cccc(C)c1NC(=O)CSc1ccccc1,0,5,16,0,·,·
CC(=O)NC(c1ccc(Cl)cc1Cl)c1cc(Cl)c2cccnc2c1O (stereo not drawn),0,20,4,0,·,·
CN(C)CCCn1c(SCc2ccccc2)nnc1-c1ccncc1,0,-8,73*,0,9,11
COc1ccc(C(=O)NCC(=O)NCC(=O)OCc2ccccc2)cc1,0,5,54*,1,8,6
COc1ccc(CN2CCN(Cc3cccc(Cl)c3)CC2)cc1OC,0,9,82*,3,9,18
O=c1[nH]c(/C=C\c2cc3ccccc3oc2=O)nc(O)c1[N+](=O)[O-],1,4,12,-1,·,·
SMILES,FBW7 activator,TEAD-YAP inh,MITF inh,GPR151 ag,MITF confirm,AS interf ctr
CN(c1ccc(C(F)(F)F)cn1)C1CCCCC1,0,-5,60*,1,0,10
COC(=O)c1cccc(-c2ccc(/C=C(\C#N)C(N)=C(C#N)C#N)o2)c1,0,0,12,0,·,·
C=CCOC(=O)/C(=C\c1ccc(OC)cc1)NC(=O)c1ccc(Br)cc1,0,-3,7,2,·,·
Nc1nc(SCC(=O)Nc2cc([N+](=O)[O-])ccc2F)n[nH]1,0,7,51*,1,2,2
Cc1nn(C)c(C)c1CCC(=O)N1CCN(c2ncccn2)CC1,0,-2,72*,-1,9,14
Cc1ccc(/C(N)=N/OC(=O)Cc2cccc3ccccc23)cc1,0,4,-3,1,·,·
O=C(OCc1ccccc1)c1cc(Cl)ccc1[N+](=O)[O-],0,6,4,-1,·,·
O=C(O)CNc1nc2ccccc2s1,1,11,32,-2,·,·
c1ccc(Nc2nc(Nc3ccccc3)c3ncn(-c4ccsc4)c3n2)cc1,0,7,11,1,·,·
COc1cc(C(=O)N2CCc3ccccc32)ccc1OCc1cccc(F)c1,0,5,8,-2,·,·
COc1ccc(NC(=O)c2ccc3c(SCC(=O)O)c4c(nc3c2)CCC4)cc1OC,0,-2,1,2,·,·
Cc1csc(NC(=O)CSc2nnc3n(N)c(=O)c4ccccc4n23)n1,0,-3,-11,-1,·,·
COc1ccc(C(=O)Nc2cc(-c3nc4cc(C)ccc4o3)ccc2Cl)cc1Br,0,-31,59*,-1,6,14
CCCNc1nc(NCC)nc2c1ncn2C1CCCCC1,0,1,69*,0,2,5
COc1ccccc1N1CCN(C(=O)c2ccc3c(c2)C(=O)N(c2ccccn2)C3=O)CC1,0,1,68*,-1,-7,-4
COc1cc(CN2CCC(C(=O)NC3CCCC3)CC2)ccc1O,0,5,60*,0,-16,2
CC(C)(C)C1CCc2c(sc(NC(=O)c3cc4nc(-c5ccco5)cc(C(F)(F)F)n4n3)c2C#N)C1 (stereo not drawn),0,-5,1,1,·,·
CN1CCCN(Cc2c(Cl)cccc2Cl)CC1,0,4,63*,2,1,1
COc1ccc(C2C3=C(CCCC3=O)Nc3nc(-c4cccc(OC)c4)nn32)cc1 (stereo not drawn),0,-6,-5,0,·,·
C=CCNC(=O)Cn1nc(-c2ccccc2OC)ccc1=O,0,-3,72*,0,15,19
CSc1ccc(CN2CCOc3ccc(CN4CCN(C(C)=O)CC4)cc3C2)cc1,0,37*,88*,1,3,-2
C=CCNCCC1CCC(=O)N1C(C)c1ccc2cc(OC)ccc2c1 (stereo not drawn),0,0,20,-1,·,·
O=C(N/N=C/c1cccc2cccnc12)c1cccc([N+](=O)[O-])c1,0,5,53*,-3,56*,100*
Fc1ccc(CN2CCC(N3CCCCC3)CC2)cc1,0,10,45,0,·,·
O=S(=O)(c1ccccc1)N1CCN(CC(O)COCc2ccco2)CC1 (stereo not drawn),0,1,94*,-2,17,1
SMILES,FBW7 activator,TEAD-YAP inh,MITF inh,GPR151 ag,MITF confirm,AS interf ctr
O=C1N[C@@H](Cc2cnc[nH]2)C(=O)N2CCN(Cc3cnn(-c4ccccc4)c3)C[C@H]12,0,3,15,0,·,·
COc1ncc(-c2cnc3ccc(NC4CCOCC4)nn23)c(OC)n1,0,-17,68*,1,12,26
O=C(/C=C\c1ccccc1)Nc1c2c(nn1-c1cccc(Cl)c1)CSC2,0,-3,67*,2,10,-1
COc1ccc(CN2CCN(Cc3cccc4ccccc34)CC2)cc1Br,0,-8,72*,-1,0,-2
O=C(CCNC(=O)c1ccccc1Br)NCCC1=CCCCC1,0,2,6,1,·,·
COc1ccc(CCNc2nc(NC(C)(C)CO)nc(N3CCCC3)n2)cc1OC,0,-2,15,-1,·,·
